Reference: PubChem BioAssay
Records with an inconclusive call do not appear. Activity calls are given as the source filed them. Cut-off not given; nearly all actives show AC50 up to about 30 µM.

Assay: growth inhibition of DIPG glioma cells, dose response, cell-based, SU-DIPG-IV, MIPE4.0, CellTiter-Glo, qHTS (AID 1347063);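 further: compound exposure lasted 48 hours before the viability readout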
Conditions: SU-DIPG-IV viability, CellTiter-Glo ATP luminescence

SMILES | AC50 | outcome
CCOC(=O)[C@H](CCc1ccccc1)N[C@@H](C)C(=O)N1[C@H](C(=O)O)C[C@@H]2CCC[C@@H]21 | 5.9 µM (active) | –
CC(c1cc2ccccc2s1)N(O)C(N)=O (stereo unspecified) | – | inactive
CN1CCN(CCCN2c3ccccc3Sc3ccc(Cl)cc32)CC1 | 10.5 µM (active) | –
Cn1c(NCCN(CCO)CCCc2ccc([N+](=O)[O-])cc2)cc(=O)n(C)c1=O | 20.9 µM (active) | –
Cc1ncc([N+](=O)[O-])n1CCO | – | inactive
Cc1cn([C@H]2C=C[C@@H](CO)O2)c(=O)[nH]c1=O | – | inactive
COc1cc(C(=O)NS(=O)(=O)c2ccccc2C)ccc1Cc1cn(C)c2ccc(NC(=O)OC3CCCC3)cc12 | 20.9 µM (active) | –
CN1[C@@H]2CC[C@H]1CC(OC(=O)c1c[nH]c3ccccc13)C2 (stereo partly specified) | – | inactive
COc1cccc2c1C(=O)c1c(O)c3c(c(O)c1C2=O)C[C@@](O)(C(=O)CO)C[C@@H]3O[C@H]1C[C@H](N)[C@H](O)[C@H](C)O1 | 0.418 µM (active) | –
CC(=O)Oc1ccccc1C(=O)Nc1ncc([N+](=O)[O-])s1 | 34 µM (active) | –
Nc1ccn([C@H]2CC[C@@H](CO)O2)c(=O)n1 | – | inactive
Cc1nc2n(c(=O)c1CCN1CCC(c3noc4cc(F)ccc34)CC1)CCCC2 | – | inactive
O=C1N(c2ccccc2)c2ccccc2C1(Cc1ccncc1)Cc1ccncc1 | – | inactive
CC(=O)[C@]1(O)Cc2c(O)c3c(c(O)c2[C@@H](O[C@H]2C[C@H](N)[C@H](O)[C@H](C)O2)C1)C(=O)c1ccccc1C3=O | 0.662 µM (active) | –
CN(CCOc1ccc(NS(C)(=O)=O)cc1)CCc1ccc(NS(C)(=O)=O)cc1 | – | inactive
Cc1ccnc2c1NC(=O)c1cccnc1N2C1CC1 | 16.6 µM (active) | –
